Reference: PubChem BioAssay

experiment: small-molecule microarray binders of probe aEGFR, primary screen, biochemical, biotinylated probe, 635/667 nm fluorescence (AID 1097); conditions: higher = more signal;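 note: probe is a biotinylated anti-EGFR antibody binding compounds printed on slides; score combines fluorescence near 667 nm and signal to noise of each spot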

Compound | composite z-score
O=C1C[C@@](C(=O)O)(c2ccc([N+](=O)[O-])cc2)[C@@H](c2ccc(CO)cc2)N1CC12CC3CC(CC(C3)C1)C2 | 0.06
Cc1ccc(S[C@]2(C(=O)O)CC(=O)N(Cc3ccccc3C(F)(F)F)[C@@H]2c2ccc(CO)cc2)cc1 | -0.225
COC(=O)c1ccc(OC)c(/C=C\CC(CCc2ccccc2)OC(C)=O)c1 (stereo unspecified) | -0.0899
C#CCNS(=O)(=O)N(C)C | -0.054
O=C1CSC(c2cccc([N+](=O)[O-])c2)N1c1ccccc1 (stereo unspecified) | 0.0093
CCN(CC)c1ccc(N2CC=CC34O[C@@H]5/C=C\CCCOC(=O)C5[C@H]3C(=O)N(CCCCCO)[C@@H]4C2=O)cc1 (stereo partly specified) | -0.216
OCc1ccc(-c2cc[n+](Cc3cccc(OC(F)(F)F)c3)cc2)cc1 | -0.0016
COCC1=C([C@H](O)CCc2ccccc2)[C@H](CO)[C@@H]2C(=O)N(C)C(=O)[C@@H]2C1 | -0.106
COC(=O)[C@@]1(Cc2ccc(F)cc2)[C@H]2c3cc(C(=O)N(C)C)n(Cc4ccc(C)c(F)c4F)c3C[C@H]2CN1C(=O)c1ccccc1 | 0.856
CCOC(=O)C[C@H]1[C@H](OC(=O)c2ccc(C(=O)c3ccccc3)cc2)[C@@H](NC(=O)C2CCCCC2)c2cc(OCCCO)ccc2N1C(=O)Cc1ccc(OC)cc1 | 0.0408
CCCN1C(=O)[C@@]2(Cc3ccccc3)N=C(c3ccc(OCCCO)cc3)O[C@H]2c2ccccc21 | -0.0976
O=C1C2C=CC(C(O)c3ccccn3)N(Nc3ccccc3)C2C(=O)N1c1ccccc1 (stereo unspecified) | -0.108
COc1cc(C(O)C2C=CC3C(=O)N(C)C(=O)C3N2NC(=O)OC(C)(C)C)cc(OC)c1OC (stereo unspecified) | 0.561
COCC(=C=CC[C@@H](O)c1ccccc1OCCO)C[C@@H](O)c1ccccn1 | -0.0512
C[N+](C)(C)CCCC[C@@H]1NC(=O)[C@@H]2C[C@H](C(=O)O)[C@H](c3cccc(OCCO)c3)N2C1=O | -0.175
C=CCC(OC(C)=O)[C@@H]1[C@@H](N(Cc2ccc(-c3cccc(C(F)(F)F)c3)o2)C(=O)c2cccc3ccccc23)c2cc(OCCCO)ccc2N1C(=O)c1ccc(-c2ccccc2)cc1 (stereo partly specified) | -0.099
COCCCNC(=O)[C@@]1(C)c2ccccc2C(=O)N(c2ccc(C)cn2)[C@H]1c1ccc(CO)cc1 | -0.427
COCCCNC(=O)[C@@]1(Cc2ccccc2CN=[N+]=[N-])N=C(c2ccc(OCCCO)cc2)O[C@H]1c1ccccc1N=[N+]=[N-] | 0.525

Compound | composite z-score
CC1(C)[C@@H]2CC(C(O)C3C=CC4C(=O)N(c5ccccc5)C(=O)C4N3Nc3ccccc3F)=C[C@@H]1C2 (stereo partly specified) | 0.0066
CCOC(=O)C[C@H]1[C@H](OC(=O)Cc2ccc3c(c2)OCO3)[C@@H](NC(=O)c2ccccc2)c2cc(OCCCO)ccc2N1C(=O)c1ccc2ccccc2n1 | -0.147
C=CC[C@]1(C(=O)NCC(O)CO)N=C(c2ccc(OCCCO)cc2)O[C@H]1c1ccccc1N=[N+]=[N-] (stereo partly specified) | -0.142
C=C(COC)C(=O)CC[C@H](OC(=O)c1ccccc1-c1ccccc1C(=O)O)c1ccc(OCCO)cc1 | -0.111
COC(=O)[C@@]1(Cc2ccc(OC)cc2)[C@H]2c3cc(C(=O)N(C)C)n(Cc4cc(F)c(F)c(F)c4)c3C[C@H]2CN1C(=O)c1ccccc1 | 0.58
C=CCC(OC(C)=O)[C@@H]1[C@@H](N(Cc2ccc(-c3ccccc3)cc2)C(=O)Cc2ccc(OC)cc2)c2cc(OCCCO)ccc2N1C(=O)c1ccc(-c2ccccc2)cc1 (stereo partly specified) | -0.0488
COc1ccc(CCNC(=O)[C@@H]2c3ccccc3C(=O)N(Cc3ccccc3)[C@H]2c2ccc(CO)cc2)cc1 | -0.0978
COC(=O)C(CC#Cc1ccc2c(c1)[C@]1(C(=O)N2)[C@H](c2ccccc2OCCO)N2[C@H](c3ccccc3)[C@H](c3ccccc3)OC(=O)[C@H]2[C@@H]1C(=O)Nc1nc2ccccc2s1)C(=O)OC | -0.0688
COc1cc2c(cc1OC)CN(C(=O)[C@@H]1[C@H]3C(=O)O[C@H](c4ccccc4)[C@H](c4ccccc4)N3[C@H](c3ccc(OCCO)cc3)[C@@]13C(=O)Nc1ccc(C#CCCO)cc13)CC2 | 0.276
C[N+](C)(C)CCCCCCNC(=O)[C@H]1C[C@H]2C(=O)N3CCC[C@H]3C(=O)N2[C@H]1c1cccc(OCCO)c1 | 0.153
C=C(C(=O)CC[C@H](OC(=O)c1cccnc1)c1ccc(OCCO)cc1)C(C)C | -0.0362
C=C(COC)C(=O)CC[C@H](OC(=O)c1ccccc1-c1ccccc1C(=O)O)c1ccc(CO)o1 | -0.17
COC(=O)[C@@]1(Cc2ccccc2)[C@H]2c3cc(C(=O)N4CCCC4)n(Cc4ccc(OC(F)(F)F)cc4)c3C[C@H]2CN1C(=O)c1ccccc1 | 0.647
CO[C@H]1O[C@H](CO)[C@@H](OC(=O)c2ccc(Br)cc2)[C@@H]2OC(=O)[C@H](Cc3cccc(Br)c3)C/C=C/C[C@@H](Cc3cccc(Br)c3)C(=O)O[C@@H]12 | 0.158
Cc1ccc(N2C(=O)c3ccccc3[C@](C)(C(=O)NC(C)C)[C@@H]2c2ccc(CO)cc2)nc1 | -0.36
NC(=O)[C@@H]1[C@H]2C(=O)O[C@H](c3ccccc3)[C@H](c3ccccc3)N2[C@H](c2ccccc2OCCO)[C@@]12C(=O)Nc1ccc(C#CCCO)cc12 | -0.131
O=C1O[C@H](c2ccccc2)[C@H](c2ccccc2)N2[C@H]1[C@@H](C(=O)N1CCN(c3ncccn3)CC1)[C@]1(C(=O)Nc3ccc(C#CCCO)cc31)[C@H]2c1ccc(OCCO)cc1 | 0.155
CCCC=C(CCC)[C@@H](NS(=O)(=O)c1cccc2cccnc12)c1ccc(C(=O)OC)cc1 | 1.35
